Rows were chosen to be rich in hits. Some 1.6% of all compounds tested hit in one or more screens of this group.
KCNQ2 block: KCNQ2 (rat) channel inhibition | CHO-K1 KCNQ2, FluxOR thallium flux, 20 min; active compounds read low | B-score at 10 µM | hit rate 1.1% among 310,000 | AID 2156;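 active = fluorescence ratio B-score at most minus 3 library SDs, with starting brightness B-score within 2 library SDs, cut at about -5.5 in these data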
Target sequence (O88943 whole entry, looked up): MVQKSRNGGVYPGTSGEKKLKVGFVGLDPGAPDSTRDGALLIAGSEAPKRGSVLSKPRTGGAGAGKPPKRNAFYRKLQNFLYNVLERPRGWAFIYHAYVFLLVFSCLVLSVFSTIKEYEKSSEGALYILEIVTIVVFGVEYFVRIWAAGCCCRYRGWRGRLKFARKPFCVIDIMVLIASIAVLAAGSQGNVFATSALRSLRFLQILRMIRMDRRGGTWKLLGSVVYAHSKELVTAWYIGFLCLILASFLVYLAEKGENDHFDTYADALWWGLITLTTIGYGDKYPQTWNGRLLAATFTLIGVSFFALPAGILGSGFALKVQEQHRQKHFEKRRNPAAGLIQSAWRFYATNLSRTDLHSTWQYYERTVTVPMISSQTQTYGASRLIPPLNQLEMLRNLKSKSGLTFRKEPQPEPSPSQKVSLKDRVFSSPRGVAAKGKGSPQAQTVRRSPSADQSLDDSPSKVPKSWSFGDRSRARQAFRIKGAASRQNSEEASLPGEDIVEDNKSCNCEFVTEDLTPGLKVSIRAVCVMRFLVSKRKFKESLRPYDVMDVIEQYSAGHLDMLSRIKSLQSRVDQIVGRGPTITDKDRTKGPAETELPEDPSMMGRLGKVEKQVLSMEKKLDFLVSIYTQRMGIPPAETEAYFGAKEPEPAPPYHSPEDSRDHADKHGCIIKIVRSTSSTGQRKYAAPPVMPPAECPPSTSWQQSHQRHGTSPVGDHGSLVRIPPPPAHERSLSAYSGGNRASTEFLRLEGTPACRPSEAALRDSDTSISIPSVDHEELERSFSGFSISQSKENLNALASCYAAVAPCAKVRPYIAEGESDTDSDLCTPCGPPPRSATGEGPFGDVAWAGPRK
KCNQ2 enhance: KCNQ2 (rat) channel potentiation; O88943; CHO-K1 KCNQ2, FluxOR thallium flux fluorescence; active compounds read high; B-score at 10 µM; hit rate 0.54% among 310,000;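 active = fluorescence ratio B-score at least 3 SD of library B-scores, with initial fluorescence B-score within 3 of them, cut at about 5.3 in these data; same plate scores as AID 2156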;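 note: B-score of peak minus minimum over baseline fluorescence ratio after K+ and Tl+ stimulus; positive B-score means potentiation of KCNQ2 with more thallium influx and brighter signal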
Kir21 confirm: confirmation of mouse Kir2.1 potassium channel inhibitors; Tl flux remaining, % of negative control (active compounds read low), % at 10 µM; hit rate 41% among 2,300; Kir2.1-expressing cells, FluxOR thallium flux fluorescence; active compounds read low; shares compounds with KCNQ2 enhance;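 active = Primary-screen hit whose thallium flux fell at least 3 control SD below untreated wells in both duplicates, with normal baseline fluorescence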;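 note: 0% = blank wells without stimulus and 100% = stimulated no-compound controls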
HEK293 ctr: parental HEK293 activity in Kir2.1 inhibitor counter-screen; hit rate 19% among 2,300; shares compounds with KCNQ2 enhance; FluxOR signal as % of negative control (100 = no effect), % at 10 µM; parental HEK293 cells, FluxOR thallium flux fluorescence; 0% = unstimulated blank wells;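 active = dye signal at least 3 control SD above or below untreated wells in both duplicates, raw fluorescence within 3, either direction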;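 note: percent is based on the flux ratio of peak minus minimum fluorescence over baseline F0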
CHO-K1 Tl ctr: alters thallium flux in parental CHO-K1 cells, KCNQ2 counter-screen. shares compounds with KCNQ2 enhance. FluxOR thallium flux fluorescence; zero = vehicle mean+3SD, 100% = vehicle-minus-blank window. activity increase over 3SD of controls, % at 10 µM. hit rate 43% among 1,200. AID 2282;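 active = signal rise of at least 3 SD above the untreated control mean, in both duplicate wells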;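 note: counter screen of KCNQ2 potentiator hits so any rise reflects channel-independent effects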
KCNQ1 pot spec: selectivity of KCNQ2 potentiators: effect on human KCNQ1. shares compounds with KCNQ2 enhance. CHO KCNQ1 stable, FluxOR thallium flux fluorescence; beyond 3SD, as % of vehicle-control signal. activation over 3SD threshold, % at 10 µM. hit rate 28% among 1,200;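 active = fluorescence ratio rise of at least 3 SD of vehicle wells above their mean, in both replicate wells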;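 note: 0% = vehicle mean plus 3 SD and 100% = vehicle minus unstimulated blank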
KCNQ2 pot confirm: rat KCNQ2 channel potentiator confirmation; shares compounds with KCNQ2 enhance; CHO-KCNQ2 cells, FluxOR thallium flux fluorescence; potentiation, less the hit threshold, % at 10 µM; hit rate 68% among 1,200;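 active = fluorescence ratio rising 3 SD or more over the vehicle control mean in both replicates, plus primary screen hit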;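 note: peak minus minimum thallium fluorescence divided by baseline after K/Tl stimulus; 0% = vehicle mean plus 3 SD and 100% = vehicle minus unstimulated blank difference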
Kir21 spec: tests whether KCNQ2 potentiators also affect mouse Kir2.1; shares compounds with KCNQ2 enhance; HEK293 Kir2.1, FluxOR thallium flux fluorescence; activity over 3SD threshold, % at 10 µM; hit rate 2% among 1,200;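 active = fluorescence ratio rise of at least 3 SD above the vehicle-control mean, seen in both replicates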;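 note: 0% = vehicle mean plus 3 SD and 100% = vehicle minus no-stimulus blank window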
KCNQ2 W236L pot: potentiates the retigabine-insensitive rat KCNQ2 W236L mutant channel | shares compounds with KCNQ2 enhance | CHO KCNQ2-W236L, automated patch clamp current | current increase over 3SD of negative controls (%), active compounds read high, % at 25 µM | hit rate 10% among 940 | AID 2558;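 active = current increase at least 3 SD of the untreated controls above them in both duplicate recordings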
Numbers without * were called inactive; i = inactive; . = no result shown.

SMILES | KCNQ2 block | KCNQ2 enhance | Kir21 confirm | HEK293 ctr | others
Cc1ccccc1C([O-])=Nc1ccc[n+](-c2nc3ccccc3nc2NS(=O)(=O)c2ccccc2)c1 | i | . | . | .
Clc1cccc(CSc2nccn2-c2ccccc2)c1 | i | . | 64%* | i
Cc1noc(C)c1COC(=O)CCN1c2ccccc2Sc2ccccc21 | i | . | 70%* | i
S=C(Nc1ccccc1)N1CCCCC1 | i | 6.9* | i | i | CHO-K1 Tl ctr=-14;KCNQ1 pot spec=6.3*;KCNQ2 pot confirm=-14;Kir21 spec=-29
CCCCCCCCNc1ncnc2ccccc12 | i | . | i | 128%*
N/C(=N\OC(=O)c1cccc2ccccc12)c1cccc([N+](=O)[O-])c1 | i | 0.82 | . | .
Oc1ccccc1Nc1nc(NCc2ccco2)c2ccccc2n1 | i | . | . | .
CCNC(=S)/N=C(/Nc1ccccc1)Nc1nc(C)cc(C)n1 | i | 0.68 | i | i
O=C(Cn1ncc2c3ccccc3n(Cc3ccccc3)c2c1=O)N1CCN(c2ccccn2)CC1 | i | 7.5* | i | i | CHO-K1 Tl ctr=-13;KCNQ1 pot spec=42*;KCNQ2 pot confirm=20*;Kir21 spec=-35;KCNQ2 W236L pot=i
CN1CCC(N(C)C(=O)c2cc(=O)c3ccccc3o2)CC1 | i | . | i | i
COc1ccccc1NC(=S)N(Cc1ccco1)Cc1cc2cc(C)ccc2[nH]c1=O | i | . | . | .
CC(C)c1ccc(/C=C(\c2nc3ccccc3[nH]2)S(=O)(=O)c2ccccc2)cc1 | i | . | . | .
Clc1cccc(CN2CCCCCC2)c1Cl | i | . | . | .
O=C(Cn1c(=O)n(CC(=O)NCc2ccccc2)c2ccccc21)NCc1ccccc1 | i | . | . | .
COc1cc2ccccc2cc1C(=O)Nc1ccc(C)cn1 | i | 0.23 | . | .
CCOC(=O)N1CCN(C(=O)c2c[nH]c3ccc(S(=O)(=O)N(C)c4cccc(C)c4)cc3c2=O)CC1 | i | . | . | .
Cc1onc(-c2c(F)cccc2Cl)c1C(=O)N(C)C1CCCCC1 | i | 1.1 | . | .
S=C(NCc1ccc(Cl)cc1)NCc1ccccn1 | i | . | . | .
Cc1ccc2c(c1)c1c3n2CCN(C(=O)CCl)C3CCC1 (configuration not stated) | i | . | i | i
O=C(CCCN1CCC(O)(c2ccc(Cl)cc2)CC1)c1ccc(F)cc1 | i | . | 34%* | i
Cc1cccc(C(=O)NNC(=O)c2c(-c3ccccc3Cl)noc2C)c1O | i | . | . | .
COc1ccc(NC(=O)CCCc2ccccc2)c(OC)c1 | i | 5.5* | i | i | CHO-K1 Tl ctr=93*;KCNQ1 pot spec=-4;KCNQ2 pot confirm=8.7*;Kir21 spec=-24;KCNQ2 W236L pot=i
C=CCC1(N(C(C)=O)c2ccccc2C)CCCCC1 | i | . | . | .
CCc1nc(C)cn1S(=O)(=O)c1cc(Br)ccc1OC | i | 1 | 24%* | i
COc1ccc(CN(C)CC2CCCN(CCc3ccc(F)cc3)C2)cc1OC (configuration not stated) | i | . | 62%* | i
SMILES | KCNQ2 block | KCNQ2 enhance | Kir21 confirm | HEK293 ctr | others
O=C(CCCCCCCCC(=O)N/N=C/c1ccco1)N/N=C/c1ccco1 | i | 0.39 | . | .
O=C(c1ccc(C(F)(F)F)cc1)N1CCN(c2ccc(N3CCOCC3)nn2)CC1 | i | . | . | .
Cn1cnnc1SC1c2cccc3cccc(c23)C1NS(=O)(=O)c1ccccc1 (configuration not stated) | i | . | . | .
CCC(C)(C)n1nnnc1C(c1ccc(C)cc1)N1CCSCC1 (configuration not stated) | i | . | . | .
O=C(NCCCN1CCOCC1)c1cc(-c2ccc3c(c2)OCO3)nc2ccccc12 | i | . | . | .
O=C(O)c1cnn(-c2ccccc2)c1-c1ccccc1 | i | . | . | .
C=CCn1c(=S)[nH]c2sc3c(c2c1=O)CCCC3 | i | 11* | i | 298%* | CHO-K1 Tl ctr=-4;KCNQ1 pot spec=-25;KCNQ2 pot confirm=63*;Kir21 spec=-25;KCNQ2 W236L pot=i
C=CCn1cc(C(=O)N2CCN(c3ccccc3)CC2)c(=O)c2cc(S(=O)(=O)N3CCCC3)ccc21 | i | 0.89 | . | .
Cc1ccc(S(=O)(=O)Nc2cc(=O)[nH]c(SCC(=O)Nc3cccc(C)c3)n2)cc1 | i | 5.3* | i | i | CHO-K1 Tl ctr=30*;KCNQ1 pot spec=-5;KCNQ2 pot confirm=18*;Kir21 spec=-33;KCNQ2 W236L pot=i
CCN1C(=O)N[C@@H](c2cccc(F)c2)C(C(=O)OC)=C1C | i | 0.13 | . | .
NC1=NC[C@H](c2ccccc2)N1CCCCC1CCCCC1 | i | . | 38%* | i
Cc1cccc(/C=C2/S/C(=N/N=C3\CC4CCC3(C)C4(C)C)NC2=O)c1 (configuration not stated) | i | 21* | i | i | CHO-K1 Tl ctr=-17;KCNQ1 pot spec=-26;KCNQ2 pot confirm=-6;Kir21 spec=-19;KCNQ2 W236L pot=i
Cc1ccc2nsnc2c1NC(=O)c1ccc([N+](=O)[O-])o1 | i | 1.4 | . | .
O=C(c1ccc(Cl)cc1)N(Cc1ccco1)C1CCS(=O)(=O)C1 (configuration not stated) | i | 0.19 | . | .
COc1ccc(NC(=O)C(=O)NNC(=O)COc2ccc(Cl)cc2)c(OC)c1 | i | 10* | i | 318%* | CHO-K1 Tl ctr=0.6*;KCNQ1 pot spec=-31;KCNQ2 pot confirm=21*;Kir21 spec=-12;KCNQ2 W236L pot=i
COc1ccc(NC(=O)CNC(=O)C23CC4CC(CC(C4)C2)C3)c(OC)c1 | i | . | . | .
CC(Sc1nnc(Nc2ccccc2)s1)C(=O)NC1CCCc2ccccc21 (configuration not stated) | i | . | . | .
CCN(C(=O)CCNC(=O)Cn1cnc2ccccc2c1=O)c1ccccc1F | i | 0.02 | . | .
O=C(NCCc1ccccc1)C1CCCN(c2cnccn2)C1 (configuration not stated) | i | . | . | .
CCC1CCCCN1C(=O)CCS(=O)(=O)c1ccc2c(c1)CCN2C(C)=O (configuration not stated) | i | 0.76 | . | .
O=C(CCn1c(=O)oc2ccccc21)NCCN1CCOCC1 | i | . | . | .
O=C(O)C=C(Br)Br | i | 0.12 | . | .
O=C(CCS(=O)(=O)c1ccc(Br)s1)NC1CCCCCC1 | i | 1.2 | i | 70%*
Cc1c(C(=O)/C=C/N(C)C)nnn1-c1ccc(Cl)cc1C#N | i | 0.71 | . | .
Cc1ccc(/C=C/C(=O)C2C(=O)c3ccccc3C2=O)cc1 | i | 7.3* | i | 146%* | CHO-K1 Tl ctr=-18;KCNQ1 pot spec=-19;KCNQ2 pot confirm=-2;Kir21 spec=-32;KCNQ2 W236L pot=i
SMILES | KCNQ2 block | KCNQ2 enhance | Kir21 confirm | HEK293 ctr | others
CSc1ccc(CNCC(O)c2ccccc2)cc1 (configuration not stated) | i | . | 59%* | i
Cc1nc2sc(C(c3ccc(Cl)cc3)N3CCN(c4ccccc4F)CC3)c(O)n2n1 (configuration not stated) | i | . | . | .
Cc1ccc(S(=O)(=O)NCCSCc2ccccc2)cc1 | i | . | 64%* | i
COc1ccc(C)cc1Nc1n[n+](-c2ccccc2)c(-c2ccc(OC)c(OC)c2OC)s1 | i | . | . | .
Cc1ccccc1OCC(=O)NNC(=O)C1CCN(c2ncnc3sc(C)c(C)c23)CC1 | i | . | . | .
CC(C)(CC(=O)O)CC(=O)Nc1ccc2c(c1)ncn2CCc1ccccc1 | i | 0.29 | . | .

Compound activity deposited in PubChem by Johns Hopkins Ion Channel Center.
